Most compounds without a hit are left out; they make up all but 19% or so of the library.
TDP1 cell noCPT: qHTS for Inhibitors of human tyrosyl-DNA phosphodiesterase 1 (TDP1): qHTS in cells in absence of CPT | AID 686978, 2013 | Potency, µM (doses to about 46.2 µM), inactives show at the highest dose activity change, negative = growth inhibition, hits mostly inhibitors | 420,000 compounds, 15% hits | DT40 Tdp1-/- hTDP1 cells, no CPT, ATP luminescence, 48 h; further: potency means the concentration at half of the fitted maximal effect; nearly all actives have a fitted effect of over 55% in size
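Luminescent ATP content (CellTiter-Glo) served as the growth readout. Knockout chicken DT40 cells expressing human TDP1 were exposed to compounds without camptothecin for a minimum 48 hr at 37 °C.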
HT1080 IDH1KD tx: toxicity to HT-1080 IDH1 knockdown cells (counter line); Potency, µM (top dose mostly 46.1 µM), for the others: top-dose activity, negative = toxicity, most hits filed as cytotoxic; 360,000 compounds, 2% hits; HT-1080 IDH1 knockdown viability, ATP luminescence, 48 h; AID 686971;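 further: potency means the concentration at half of the fitted maximal effect; 0% = DMSO wells and -100% = cell-free medium wells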
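Using the IDH1-knockdown HT-1080 line run in the same batch and compound series as the NT line, viability after 48 h at 37 °C was determined by CellTiter-Glo luminescence and expressed as % activity.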
HT1080-NT tox: kills 2HG-producing HT-1080-NT fibrosarcoma cells; HT-1080-NT fibrosarcoma viability, CellTiter-Glo ATP luminescence, 48 h; Potency, µM (series often up to 46.1 µM), for the others: at the top dose activity, negative = less viability, usual class: cytotoxic; 360,000 compounds, 1.6% hits;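 further: NT is the 2HG producing partner of a matched IDH1 knockdown line; potency means the concentration at half of the fitted maximal effect; 0% = DMSO-treated cells and -100% = media-only wells without cells; nearly all actives have a fitted effect of over 55% in size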
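Read-out is CellTiter-Glo luminescence after 10 minutes at room temperature, following 48 hours' compound treatment of HT-1080-NT cells (750 cells/well, RPMI, 5% FBS, 37 degrees C).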
IL1B secr inh: blocks inflammasome-driven IL-1 beta release. THP-1 LPS/ATP IL-1B secretion, AlphaLISA, 16 h; hits give low values. 360,000 compounds, 4.7% hits. AID 743279. activity change, % at 57.5 µM; in the data active means activity change below about -50%; inconclusive means mostly about -30% to -49%
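Secreted IL-1B measured by AlphaLISA bead assay after 16 h compound exposure of THP-1 cells; compounds (final up to 57.5 uM) added 1 h before LPS (250 ng/mL) and ATP (1.25 mM) stimulation; lower signal means less secretion.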
TDP1 cell CPT: growth inhibition of DT40 Tdp1-/-;hTDP1 cells with camptothecin (screen for TDP1 inhibitors); chicken DT40 Tdp1-/-;hTDP1 cells + 20 nM CPT, ATP luminescence, 48 h; Potency, µM (doses to about 46.2 µM), for the others: at the highest dose activity change, negative = growth inhibition, hits mostly inhibitors; 420,000 compounds, 12% hits; further: potency means the concentration at half of the fitted maximal effect; nearly all actives have a fitted effect of over 55% in size
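Chicken DT40 Tdp1-/- cells stably complemented with human TDP1 were seeded at 400 cells/well in medium containing 20 nM camptothecin, exposed to pin-transferred compounds, and grown at 37 °C for at least 48 hr. Viability was read as ATP luminescence.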
* = called active by the depositor; i = inactive; ? = inconclusive; . = not tested or not shown; [ ] = another dose, or the depositor's remark. Unless noted, the call rests on the fitted dose curve; in most records, active means well fitted curve in the direction sought with a large enough effect; inconclusive means small, poorly fitted or top-dose-only effect, or another doubt; inactive means no such curve, though single readings can be large; an effect the other way counts as inactive or inconclusive. Unless noted, on the % scale 0 is the no-effect control and ±100 the full control effect.

SMILES | TDP1 cell noCPT | HT1080 IDH1KD tx | HT1080-NT tox | IL1B secr inh | TDP1 cell CPT
O=C(COc1ccc([N+](=O)[O-])cc1)NNC(=O)Nc1ccccc1F | 18% | 3.7µM* | 4.1µM* | 11 | -14%
COC(=O)CC1Oc2ccc(Cl)cc2-n2cc(-c3ccccc3)nc21 (stereo not drawn) | 13µM* | . | . | . | 21µM*
COc1ccc(N2CSC3=C(C#N)C(c4cc(OC)ccc4OC)CC(=O)N3C2)c(OC)c1 (stereo not drawn) | ? | 1% | 0% | 52 | ?
Cc1[nH]c2ccccc2c1C(=O)C(=O)N1CCN(C(=O)c2ccco2)CC1 | 11% | 1% | 4% | 15 | 7%
Cc1cc(=O)n2[nH]c(-c3ccc(C(C)(C)C)cc3)cc2n1 | 21µM* | ? | ? | -3 | 18µM*
COC(=O)c1c(-c2ccc(S(C)(=O)=O)cc2)sc2ccc(OC)cc12 | 13µM* | -25% | -6% | -15 | ?
CCCSc1ncc(Cl)c(C(=O)Nc2ccc(OC)cc2OC)n1 | -18% | . | . | . | ?
Cc1ccc(C(=O)N2CCN(c3cccc(Cl)c3)CC2)cc1-n1c(C)nc2cccnc21 | 9.2µM* | . | . | . | 10µM*
O=C(Nc1ccn(CCCN2CCN(Cc3cccc4ccccc34)CC2)c(=O)n1)OCc1ccccc1 | 18µM* | -21% | ? | ? | 16µM*
O=C(COc1ccc(/C=N/NS(=O)(=O)c2ccccc2)cc1)Nc1cccc(Cl)c1 | 21µM* | ? | ? | -11 | ?
c1ccc2c(c1)ncn2Cc1nnc2sc(-c3ccc4c(c3)OCO4)nn12 | 15µM* | -15% | -8% | 34 | ?
CC(CNC(=O)CCCn1c(=O)c2cccn2c2cccnc21)c1ccccc1 (stereo not drawn) | ? | 0% | 6% | -7 | ?
CN(C)CCCOc1nc2c(c(=O)n(C)c(=O)n2C)n1C | 1% | 8% | 9% | 8 | 4%
CCc1cc(CNC(=O)c2cccc(OC3CCN(S(C)(=O)=O)CC3)c2)on1 | ? | -13% | 16µM* | -1 | ?
CC1=C(/C=C/C(C)=C/C=C/C(C)=C/C=C/C=C(C)/C=C/C=C(C)/C=C/C2=C(C)C(=O)CCC2(C)C)C(C)(C)CCC1=O | -19% | . | . | . | -13%
O=C(Nc1nnc(-c2ccc(F)cc2)o1)c1cc(Cl)sc1Cl | 21µM* | -13% | 1% | 9 | 26µM*
O=C(Nc1ccsn1)c1ccc(Cl)cc1Cl | -3% | 11% | 25% | ? | -17%
Cc1ccc(Cn2c(=O)n(CCc3ccc(Cl)cc3)c(=O)c3ccccc32)cc1 | -13% | . | . | . | 3%
CCc1cccc(N2C(=O)N(CC(=O)NCc3cccc(OC)c3OC)c3ccccc3S2(=O)=O)c1 | ? | . | . | . | 13µM*
CCOC(=O)CNc1ccc(OC(F)(F)F)cc1 | -24% | 4% | 4% | 6 | 3%
CON(C)C(=O)CCN(Cc1ccccc1)C(=O)OC(C)(C)C | ? | 9% | 27% | -3 | ?
COc1ccc(/C=N/NC(=O)c2nc(-c3ccccc3)n(-c3ccccc3)n2)cc1 | 3% | 9% | 0% | -2 | 10%
CCCCCCSc1ccc([C@H]2N[C@@](C)(C(=O)OC)[C@H]3C(=O)N(C)C(=O)[C@@H]23)cc1 | -76% | -22% | -18% | ? | 21µM*
C/C(Cn1nnc([N+](=O)[O-])n1)=N\NC(=O)c1ccc(O)cc1O | ? | 18µM* | 23µM* | 4 | ?
CC(C)(C)NC(=O)Cn1nnc(-c2ccc(OCc3c(F)cccc3Cl)cc2)n1 | ? | -11% | ? | ? | ?
SMILES | TDP1 cell noCPT | HT1080 IDH1KD tx | HT1080-NT tox | IL1B secr inh | TDP1 cell CPT
CCOc1ccc(NC(=O)CSc2nnc(-c3ccncc3)n2-c2ccccc2)cc1 | -12% | . | . | . | -1%
O=C(C1CCOCC1)N1CCCC(N2CCN(c3cccc(C(F)(F)F)c3)CC2)C1 (stereo not drawn) | -5% | 3% | -1% | 23 | -25%
Cc1cc(C)c(C)c(OCCCCN(C)Cc2ccccc2)c1 | 21µM* | -18% | -21% | -19 | ?
CC(C)(C)NC(=O)C1c2ccccc2OCC(=O)N1CC(F)(F)F (stereo not drawn) | -12% | 10% | 27% | 22 | 0%
CS(=O)(=O)c1ccc(C(=O)Nc2ccccc2N2CCOCC2)c(Cl)c1 | -15% | 10% | 4% | -7 | 1%
O=C(Nc1nc(-c2ccc(F)c(F)c2)cs1)Nc1ccc(F)cc1F | 0.65µM* | -18% | -27% | -8 | 1.6µM*
COc1ccccc1-c1nnc(NC(=O)CCS(=O)(=O)c2ccc(F)cc2)o1 | 9.2µM* | -18% | -16% | -24 | 8.2µM*
CN(C)CCCN(C(=O)c1ccc(S(=O)(=O)N2CCCCC2)cc1)c1nc2cc3c(cc2s1)OCO3 | ? | -4% | -17% | -63* | 23µM*
COc1ccc(-c2noc(N3CCN(c4ccc(Cl)cc4)CC3)n2)cc1OC | 7% | . | . | . | -10%
CCCCC(=O)NC(=S)Nc1nnn(CCC)n1 | 5.8µM* | ? | -8% | 23 | 4.1µM*
CC(C)Cn1c(N)c(C(=O)CSc2nccn2C)c(=O)n(C)c1=O | ? | -1% | 2% | 12 | 0%
Nc1nnnn1/N=C/c1cccc(OCc2ccccc2Cl)c1 | ? | -27% | -29% | 25 | 26µM*
Nc1nonc1-n1nnc(C(=O)N/N=C/c2ccc(Br)cc2)c1CSC1=NCCS1 | 26µM* | ? | -11% | -102* | ?
Cc1ccc(-c2nc3cc(C)c(Br)c(C)n3c2Cc2ccccc2)cc1 | 7.3µM* | -28% | -24% | 24 | 2.3µM*
CCOc1ccc(NC(=O)CCSc2ccc(C)cc2)cc1 | 16µM* | 11% | 11% | 0 | ?
CCOc1ccccc1N(C)C(=O)C1CCCN(c2ncnc3c2nc2n3CCCCC2)C1 (stereo not drawn) | -11% | . | . | . | -30%
Cc1ccc(SC2=C[C@@]3(O)CC[C@@H](O)[C@@](Sc4ccc(C)cc4)(C2=O)[C@H]3O)cc1 | ? | -22% | -27% | -8 | 23µM*
COc1ccc(NC(=O)CSc2ccc(-c3ccco3)nn2)cc1OC | 10µM* | 0% | -10% | i | 16µM*
COCCNC(=O)C1CCCN(S(=O)(=O)c2ccc3c(c2)CC(C)N3C(=O)C2CC2)C1 (stereo not drawn) | ? | 4% | 3% | -1 | -26%
